High-throughput results as filed in PubChem BioAssay.
KKLEB cytotox: counter-screen for CF NF-kB inhibitors: cytotoxicity | KKLEB CF airway cells viability, ATPlite luminescence, overnight; active compounds read low; cells stimulated with P. aeruginosa culture filtrate | activity change (cytotoxicity), % at 5 µM | actives 0.36% (n = 360,000);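 active means corrected activity change at or below -50% at 5 µM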
EBV LMP1 NFkB: Epstein-Barr LMP1 NF-kappaB reporter inhibition; AID 504558; actives 0.69% (n = 350,000); LMP1-induced NF-kappaB luciferase reporter cells, luminescence; inhibition, % at 12.5 µM; in the data active means inhibition above about 41%
HIF-2a block: HIF-2a inhibition | 786-0 RCC cells HIF-2a reporter, luciferase luminescence, overnight | inhibition, % at 18.8 µM | actives 0.72% (n = 360,000) | AID 624352;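 active means inhibition of the luminescence signal of 40% or more relative to plate controls, in a single-dose primary screen at 18.75 µM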
Peg3 promoter: Peg3 promoter activity inhibition; HeLa PEG-Prom luciferase reporter, luminescence, overnight; actives 1.7% (n = 360,000); inhibition, % at 20 µM;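 active means inhibition of at least 50% at 20 µM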
Shn3 inh set2: reduces Shn3 3'UTR luciferase signal in osteoblasts; Clone20 osteoblast Shn3 3'UTR firefly luciferase, 24 h; inhibition, % at 12.5 µM; actives 0.52% (n = 360,000); AID 588674;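 active means mean inhibition of at least 75% with every replicate also reaching 75%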
CF NFkB inh: blocks PAF-induced NF-kB reporter in cystic fibrosis cells; KKLEB NF-kB-GFP reporter, GFP fluorescence overnight; inhibition, % at 5 µM; actives 0.86% (n = 360,000);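 active means at least 50% inhibition at 5 µM, scaled per plate between neutral and stimulator controls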;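 further: PAF is a Pseudomonas aeruginosa culture filtrate used as stimulus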
Of the large screens only hits and unclear results are named; the others gave an inactive call. Shown are actives, neighbours in structure and some others; about 2.9% of the full set was active somewhere.

O=S1(=O)CC(N2CCCCC2)C(N2CCCCC2)C1 (centres undefined)	EBV LMP1 NFkB 51
O=C(N/N=C/c1c[nH]c2ccccc12)c1cc(Cl)ccc1O	none
CCOc1ccccc1NC(=O)NCc1ccc2c(c1)OCO2	Peg3 promoter 68
Cc1ccc(S(=O)(=O)Nc2ccc(O)c3cccnc23)cc1	HIF-2a block 84, Peg3 promoter 78, CF NFkB inh 59
Oc1ccc(C2C[C@H]3CC[C@@H]2C3)cc1O (some centres undefined)	HIF-2a block 55
COc1cc(C2C3=C(COC3=O)Oc3cc4c(cc32)OCO4)cc(OC)c1OC(C)=O (centres undefined)	CF NFkB inh 67
Cc1ncc(CO)c2c1Oc1nc(-c3ccccc3)nc(SCC(=O)N3CCOCC3)c1C2	Peg3 promoter 80
CCn1c(Cc2ccccc2)nnc1SCC(=O)Nc1ccccc1O	none
CN(C)CCN=Cc1c(O)n(Cc2ccccc2)c(=O)c2ccccc12	none
C[C@@H]1CN([C@H](C)CO)C(=O)c2c(c3ccccc3n2C)-c2ccccc2CO[C@H]1CN(C)Cc1ccc(Oc2ccccc2)cc1	Peg3 promoter 58
CC1=C(C(=O)N2CCOCC2)CC(CC(=O)NC2CCCCC2)C(=O)N1CCCN1CCCC1=O (centres undefined)	none
Cc1ccccc1NC(=O)c1cc2c(=O)n3cccc(C)c3nc2s1	none
CCN(CC)CCn1nc2c3c(cccc3c1=O)-c1ccccc1-2	Peg3 promoter 106
CSC1SCC2C(=O)N(C)C(C(C)C)C(=O)OCC(NC(=O)c3cnc4ccccc4n3)C(=O)NC(C)C(=O)N(C)C1C(=O)N(C)C(C(C)C)C(=O)OCC(NC(=O)c1cnc3ccccc3n1)C(=O)NC(C)C(=O)N2C (centres undefined)	EBV LMP1 NFkB 85, HIF-2a block 63, Peg3 promoter 99, Shn3 inh set2 94, CF NFkB inh 96
CC/C(=C(\c1ccc(O)cc1)c1ccc(OCCN(C)C)cc1)c1ccccc1	Peg3 promoter 57
COC(=O)C1CCN(C(=O)Nc2ccccc2)CC1	none
Cc1ccc(CNC(=O)/C=C/[C@H]2O[C@@H](n3cc(C)c(=O)[nH]c3=O)C[C@@H]2O)o1	none (no result: EBV LMP1 NFkB)
CC(C)c1ccc(-n2c(-c3ccccc3)c[n+]3c2CCc2ccccc2-3)cc1	KKLEB cytotox -54, Peg3 promoter 68, CF NFkB inh 51
COc1ccc(NC(=O)CSc2nc3ccccc3c(=O)n2CCCN2CCC(C)CC2)c(OC)c1	Peg3 promoter 69
COC1(OC)C(/C=C/c2ccc(Cl)cc2)C(C#N)(C#N)C1(OC)OC (centres undefined)	KKLEB cytotox -60, Peg3 promoter 63, CF NFkB inh 57
Oc1c(N=NC(=S)Nc2ccccc2F)c2ccccc2n1Cc1ccccc1	EBV LMP1 NFkB 45.1
Cc1cc(N2CCN(C)CC2)nc2ccc(NC(=S)N3CCCCC3)cc12	none
CCCCCC(=O)NC(=S)Nc1ccc(Br)cc1C	EBV LMP1 NFkB 43.5
CSC[C@H]1CN(c2ccccc2)C(=O)[C@@H]1CC(=O)Nc1ccc(Br)cc1	none
CCCNC(=O)c1ccc(S(N)(=O)=O)cc1	none
O=[N+]([O-])c1ccc2c(c1)nc1n2CCN(CC2CCCO2)C1 (centres undefined)	none
Cc1[nH]n(-c2ccccc2)c(=O)c1N=Nc1ccccc1O	Shn3 inh set2 85
CCOc1ccc(N(C)S(=O)(=O)c2ccc(-c3cc(C)no3)s2)cc1	none
FC(F)(F)c1nnc(-c2ccccc2)nc1N1CCCC1	none
O=C1CC(c2ccc(O)cc2)Oc2cc(O)cc(O)c21 (centres undefined)	none
O=C(Nc1ccc2nc(-c3ccco3)c(-c3ccco3)nc2c1)NC1CC1	none
CCN(CC)c1ccc(C(=C2C=CC(=[N+](CC)CC)C=C2)c2ccc(N(CC)CC)cc2)cc1	KKLEB cytotox -101, HIF-2a block 97, Peg3 promoter 106, Shn3 inh set2 89, CF NFkB inh 92
Cc1ccc2ccccc2c1C(O)c1ncc(-c2ccc(C(F)(F)F)cc2)[nH]1 (centres undefined)	none (no result: EBV LMP1 NFkB)
O=C1NC(=S)NC1=Cc1ccc2c(c1)CCC2	EBV LMP1 NFkB 93
CCOc1ccc(-c2nc(CSCC(=O)NCc3ccco3)c(C)o2)cc1	EBV LMP1 NFkB 60
CC(C)NC(=O)NC(=O)COC(=O)CCCSc1nc2ccccc2s1	none
O=C1c2ccccc2C(=O)c2c1cccc2N1CCCC1	none
CCn1c(SCC(=O)Nc2nc(-c3ccc(C)cc3)cs2)nnc1-c1ccccc1	none
COc1ccc(-c2ccc3[nH]c4c(c3c2)CCN2C(=O)[C@@H]([C@H](C)O)[C@@H](N(C)C(=O)Nc3cc(Cl)cc(Cl)c3)C[C@@H]42)cc1	none
Cc1cccc(C)c1NC(=O)C(c1ccccc1OC(F)(F)F)N1CCN(C/C=C/c2ccccc2)CC1 (centres undefined)	none (no result: EBV LMP1 NFkB)
COc1ccc(C(=O)CC(Nc2ccc([N+](=O)[O-])cc2)c2ccc(OC)cc2)cc1 (centres undefined)	none
CC(C)C[C@H]1CN([C@@H](Cc2ccc(O)cc2)CN2CCC[C@@H]2CN2C(=S)NC[C@@H]2Cc2ccccc2)C(=S)N1CCc1ccccc1	none (no result: EBV LMP1 NFkB)
Cc1ccc(N=c2ssnc2Cl)cc1	Shn3 inh set2 88
CCCN(Cc1ccccc1)C(=S)NC(=O)c1ccccc1[N+](=O)[O-]	none
O=C(c1ccc(NS(=O)(=O)c2ccccc2)cc1)N1CCCC1	none
O=S(=O)(Nc1ccc(Cl)cn1)c1cccs1	none
COc1ccc(-c2coc3c(C(=O)NCc4ccc(OC)c(OC)c4)cccc23)c(C)c1	Shn3 inh set2 90 (no result: EBV LMP1 NFkB)
CCN(CC)S(=O)(=O)c1cc(C(=O)N(C)CC(=O)Nc2ccc(Cl)cc2)ccc1Cl	none
COc1ccc(-c2csc(NC(=O)CSc3nc4ccccc4c(=O)[nH]3)n2)cc1	CF NFkB inh 70.8
CC(C)C[C@H]1CNC(=S)N1C[C@H]1CCCN1C[C@H](Cc1ccc(O)cc1)N1C[C@H](Cc2ccc(O)cc2)N(CCc2ccccc2)C1=S	Peg3 promoter 94 (no result: EBV LMP1 NFkB)
COC(=O)c1c(-c2ccsc2)sc2ccc(-c3cc(OC)c(OC)c(OC)c3)cc12	none
Cc1nc([N+](=O)[O-])c(Br)n1CC(=O)c1ccccc1	none
O=C(/C=C/c1ccccc1)c1ccc2c3c(cccc13)CC2	Peg3 promoter 59.8
COc1ccc(C(=O)OCC(=O)Nc2ncc([N+](=O)[O-])s2)cc1OC	Shn3 inh set2 86.3
Cc1ccc(N(Cc2cc3ccccc3[nH]c2=O)C(=O)c2ccco2)c(C)c1	EBV LMP1 NFkB 40
N#CC(=Nc1cccc(F)c1)C1=C(O)c2ccccc2C1=O	none (no result: EBV LMP1 NFkB)
O=C1C=C(N2CCCCC2)c2ccccc2C1=O	KKLEB cytotox -77, HIF-2a block 46, Peg3 promoter 100, CF NFkB inh 100 (no result: EBV LMP1 NFkB)
COc1cc2nc(CN(C)Cc3ccc(Cl)cc3)[nH]c(=O)c2cc1OC	none
Cc1nn(CC(=O)NCCCN2CCC(N3CCCCC3)CC2)c(=O)c2cc(-c3ccccc3)nn12	Peg3 promoter 77.9
COc1ccc(C(=O)c2c(C(F)(F)F)oc3c2C(=O)c2ccccc2C3=O)cc1OC	KKLEB cytotox -65, Peg3 promoter 89, Shn3 inh set2 89, CF NFkB inh 88
COc1cc(/C=C/C(=O)OCC(=O)NC(=O)C2COc3ccccc3O2)ccc1OC(F)F (centres undefined)	none
N/C(=N\OC(=O)c1cc([N+](=O)[O-])ccc1Cl)c1cccnc1	Peg3 promoter 62
C=CCNc1nc(Nc2ccc([N+](=O)[O-])cc2)nc(N2CCCC2)n1	Peg3 promoter 56
Cc1ccc(C(=O)CCS(=O)(=O)c2ccc(Cl)cc2)cc1	none
